Reference: PubChem BioAssay AID720597 (Broad Institute, 2013)
Potency and affinity values are given separately. Activity calls are given as the source filed them.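 Rule for the calls: active = fitted half-maximal dose no more than twice the top valid tested dose, for compounds that lower signal; inconclusive = fit invalid, or curve flat with activity between -70 and -30; inactive = potency past limit, curve flat within ±30, or signal increasing.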

These molecules were tested against NAD-dependent protein deacylase sirtuin-5, mitochondrial (Homo sapiens) (UniProt Q9NXA8) (assay: SIRT5 deacylase inhibitors, dose response, biochemical, fluorescence imaging, cherry-pick, set 6 (AID 720597;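 note: lower AMC signal can also come from blocking the trypsin step; 0% = median of neutral control wells and -100% = median of positive control wells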)). Settings: Purified SirT5, succinyl-peptide-AMC/trypsin fluorescence; series mostly up to 15 µM; activity change, negative = inhibition: at the top concentration.
Chain of NAD-dependent protein deacylase sirtuin-5, mitochondrial (Homo sapiens) (Q9NXA8 whole entry, looked up): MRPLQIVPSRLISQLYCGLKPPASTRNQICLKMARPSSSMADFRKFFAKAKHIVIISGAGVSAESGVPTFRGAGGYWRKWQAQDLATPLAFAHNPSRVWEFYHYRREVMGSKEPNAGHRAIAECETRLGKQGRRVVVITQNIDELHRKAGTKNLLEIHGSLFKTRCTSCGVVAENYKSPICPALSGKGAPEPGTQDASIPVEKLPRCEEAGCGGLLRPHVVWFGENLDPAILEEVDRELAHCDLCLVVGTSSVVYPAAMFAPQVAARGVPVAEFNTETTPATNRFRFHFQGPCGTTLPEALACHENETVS

Activity change, negative = inhibition, inactive:
C[C@H](O)C#Cc1ccc2c(c1)O[C@H](CN(C)Cc1ccc(-c3ccccc3)cc1)[C@H](C)CN([C@@H](C)CO)S2(=O)=O -28.8%
C[C@@H]1CN([C@@H](C)CO)C(=O)c2cc(NC(=O)Cc3cn(C)c4ccccc34)ccc2O[C@@H]1CN(C)Cc1ccc(Oc2ccccc2)cc1 -10.4%
C[C@@H]1CN([C@@H](C)CO)S(=O)(=O)c2ccc(C#Cc3ccc(F)cc3)cc2O[C@H]1CN(C)S(=O)(=O)c1ccc(F)cc1 -1.34%
CN1c2ccc(-c3ccc(F)cc3)cc2[C@@H]2[C@@H](CCN2C(=O)c2ccncc2)[C@@H]1CO -11.8%
COc1ccccc1S(=O)(=O)N(C)C[C@H]1Oc2cc(C#CCC3CCCC3)ccc2S(=O)(=O)N([C@@H](C)CO)C[C@@H]1C 0.417%
C[C@@H]1CN([C@H](C)CO)C(=O)c2cccc(NC(=O)NC3CCCCC3)c2O[C@@H]1CN(C)Cc1ccc(Oc2ccccc2)cc1 -19%
C[C@H]1CN([C@@H](C)CO)C(=O)Cc2cc(NC(=O)Nc3ccc(F)cc3)ccc2O[C@H]1CN(C)C -2.82% [at 16 µM]
COc1cccc(NC(=O)N(C)C[C@@H]2Oc3cc(C#Cc4ccccc4)ccc3S(=O)(=O)N([C@H](C)CO)C[C@H]2C)c1 16.7%
C[C@H](CO)N1C[C@H](C)[C@@H](CN(C)Cc2ccc(Cl)c(Cl)c2)Oc2c(NC(=O)c3ccc(-c4nccs4)cc3)cccc2C1=O -6.33% [at 3.8 µM]
COc1ccc(S(=O)(=O)Nc2ccc3c(c2)C(=O)N([C@H](C)CO)C[C@@H](C)[C@H](CN(C)Cc2ccc(Oc4ccccc4)cc2)O3)cc1 -25.1%
CC(C)C#Cc1cnc2c(c1)C(=O)N([C@H](C)CO)C[C@@H](C)[C@H](CN(C)C(=O)CN1CCOCC1)O2 -20.8%
C[C@@H]1CN([C@@H](C)CO)C(=O)Cc2cc(NS(=O)(=O)c3ccc(Cl)cc3)ccc2O[C@H]1CN(C)Cc1ccc(Cl)c(Cl)c1 5.95%
